Results from ChEMBL document CHEMBL1961873, “Compounds: GSK PKIS; Assays: Nanosyn kinase panel” (2012).
“And” between values parts separate entries of the source, which are not always exact repeats. Equal entries are not always repeated.

Legend:
[1] = target: T1, Aurora kinase A (Homo sapiens) (UniProt O14965); conditions: at 1 µM;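 note: values are mean percent inhibition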
T1 sequence (whole entry): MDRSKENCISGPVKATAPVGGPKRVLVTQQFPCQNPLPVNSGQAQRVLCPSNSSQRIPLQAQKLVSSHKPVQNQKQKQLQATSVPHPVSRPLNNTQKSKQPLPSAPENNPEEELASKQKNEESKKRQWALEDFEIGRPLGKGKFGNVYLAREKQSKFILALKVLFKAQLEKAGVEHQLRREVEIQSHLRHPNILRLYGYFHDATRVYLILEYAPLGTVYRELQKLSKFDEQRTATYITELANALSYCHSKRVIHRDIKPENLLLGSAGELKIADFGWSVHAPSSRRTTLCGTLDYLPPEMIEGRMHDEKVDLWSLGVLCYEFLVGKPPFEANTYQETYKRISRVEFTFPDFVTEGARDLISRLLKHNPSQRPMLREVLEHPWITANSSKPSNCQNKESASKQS

[2] = target: Aurora kinase B (Homo sapiens) (UniProt Q96GD4); conditions: at 0.1 µM
Chain of Aurora kinase B (Homo sapiens) (Q96GD4 whole entry): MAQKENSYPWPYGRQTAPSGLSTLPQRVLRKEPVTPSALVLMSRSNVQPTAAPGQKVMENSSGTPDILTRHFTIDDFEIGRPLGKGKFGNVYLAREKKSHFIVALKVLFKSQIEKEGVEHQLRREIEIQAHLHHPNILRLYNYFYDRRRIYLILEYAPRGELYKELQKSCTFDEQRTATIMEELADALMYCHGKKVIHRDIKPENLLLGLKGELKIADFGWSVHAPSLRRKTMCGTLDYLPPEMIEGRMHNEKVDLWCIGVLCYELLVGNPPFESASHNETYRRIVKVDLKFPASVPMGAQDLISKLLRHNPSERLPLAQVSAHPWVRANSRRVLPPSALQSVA

[3] = target: Aurora kinase B (Homo sapiens) (UniProt Q96GD4); conditions: at 1 µM
[4] = target: T2, Aurora kinase C (Homo sapiens) (UniProt Q9UQB9); conditions: at 0.1 µM
T2 sequence (whole entry): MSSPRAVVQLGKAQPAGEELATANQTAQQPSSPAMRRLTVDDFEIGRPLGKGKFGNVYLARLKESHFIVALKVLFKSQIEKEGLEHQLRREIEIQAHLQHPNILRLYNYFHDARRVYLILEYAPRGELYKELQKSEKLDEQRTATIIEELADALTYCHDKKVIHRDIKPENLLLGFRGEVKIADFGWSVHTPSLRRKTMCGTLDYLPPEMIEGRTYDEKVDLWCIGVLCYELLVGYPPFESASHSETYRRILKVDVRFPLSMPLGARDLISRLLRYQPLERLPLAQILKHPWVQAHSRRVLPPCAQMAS

[5] = target: T2, Aurora kinase C (Homo sapiens); conditions: at 1 µM
[6] = target: Serine/threonine-protein kinase 10 (Homo sapiens) (UniProt O94804); conditions: at 0.1 µM
Chain of Serine/threonine-protein kinase 10 (Homo sapiens) (O94804 whole entry, looked up): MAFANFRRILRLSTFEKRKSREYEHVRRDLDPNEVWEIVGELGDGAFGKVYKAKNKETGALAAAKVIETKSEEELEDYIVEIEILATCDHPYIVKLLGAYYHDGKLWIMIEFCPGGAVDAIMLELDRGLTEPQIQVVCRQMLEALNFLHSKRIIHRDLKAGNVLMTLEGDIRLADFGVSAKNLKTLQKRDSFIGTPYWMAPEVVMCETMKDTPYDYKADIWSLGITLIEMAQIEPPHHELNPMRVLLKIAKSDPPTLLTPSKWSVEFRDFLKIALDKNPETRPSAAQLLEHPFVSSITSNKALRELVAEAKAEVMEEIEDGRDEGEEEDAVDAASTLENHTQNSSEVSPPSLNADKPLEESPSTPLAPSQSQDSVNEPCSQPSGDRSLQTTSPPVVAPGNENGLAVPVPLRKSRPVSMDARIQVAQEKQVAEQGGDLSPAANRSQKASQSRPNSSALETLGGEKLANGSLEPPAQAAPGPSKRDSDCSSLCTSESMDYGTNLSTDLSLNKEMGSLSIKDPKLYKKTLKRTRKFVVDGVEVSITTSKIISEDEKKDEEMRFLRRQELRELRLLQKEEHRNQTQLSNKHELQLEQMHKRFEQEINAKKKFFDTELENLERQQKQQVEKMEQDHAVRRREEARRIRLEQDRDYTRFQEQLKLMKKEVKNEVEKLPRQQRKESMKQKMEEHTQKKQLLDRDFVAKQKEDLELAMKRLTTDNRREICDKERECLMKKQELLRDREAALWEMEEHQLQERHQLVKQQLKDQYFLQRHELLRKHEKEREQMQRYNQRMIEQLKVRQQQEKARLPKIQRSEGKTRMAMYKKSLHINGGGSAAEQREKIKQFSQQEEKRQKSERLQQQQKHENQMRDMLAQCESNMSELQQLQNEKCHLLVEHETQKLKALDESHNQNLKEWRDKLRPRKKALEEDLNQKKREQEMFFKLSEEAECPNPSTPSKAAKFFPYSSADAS

[7] = target: Serine/threonine-protein kinase 10 (Homo sapiens) (UniProt O94804); conditions: at 1 µM
[8] = target: T3, Mitogen-activated protein kinase kinase kinase kinase 2 (Homo sapiens) (UniProt Q12851); conditions: at 0.1 µM
T3 sequence (whole entry): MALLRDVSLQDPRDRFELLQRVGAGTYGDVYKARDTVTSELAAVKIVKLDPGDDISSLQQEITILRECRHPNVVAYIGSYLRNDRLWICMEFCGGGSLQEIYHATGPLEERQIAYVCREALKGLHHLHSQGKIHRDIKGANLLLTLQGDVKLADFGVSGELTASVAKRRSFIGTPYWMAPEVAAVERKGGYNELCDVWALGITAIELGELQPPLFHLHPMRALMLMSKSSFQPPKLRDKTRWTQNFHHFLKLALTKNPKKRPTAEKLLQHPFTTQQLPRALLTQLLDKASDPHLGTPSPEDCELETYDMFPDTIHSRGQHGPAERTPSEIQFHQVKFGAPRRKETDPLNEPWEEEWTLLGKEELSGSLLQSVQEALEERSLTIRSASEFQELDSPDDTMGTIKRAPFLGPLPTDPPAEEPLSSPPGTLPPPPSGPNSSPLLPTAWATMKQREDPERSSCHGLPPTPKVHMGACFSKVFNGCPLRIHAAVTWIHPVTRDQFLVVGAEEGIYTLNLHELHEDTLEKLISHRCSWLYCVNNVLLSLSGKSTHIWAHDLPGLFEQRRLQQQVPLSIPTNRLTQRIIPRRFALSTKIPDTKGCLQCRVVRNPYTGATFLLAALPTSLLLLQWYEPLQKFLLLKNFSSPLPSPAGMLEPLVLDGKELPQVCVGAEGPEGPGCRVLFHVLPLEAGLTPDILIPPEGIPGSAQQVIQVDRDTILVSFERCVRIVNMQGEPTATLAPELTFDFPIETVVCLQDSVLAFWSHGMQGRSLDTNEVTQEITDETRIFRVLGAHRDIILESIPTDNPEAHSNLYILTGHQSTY

[9] = target: T3, Mitogen-activated protein kinase kinase kinase kinase 2 (Homo sapiens); conditions: at 1 µM
[10] = target: Mitogen-activated protein kinase kinase kinase kinase 4 (Homo sapiens) (UniProt O95819); conditions: at 0.1 µM
Chain of Mitogen-activated protein kinase kinase kinase kinase 4 (Homo sapiens) (O95819 2-1239 limits assumed): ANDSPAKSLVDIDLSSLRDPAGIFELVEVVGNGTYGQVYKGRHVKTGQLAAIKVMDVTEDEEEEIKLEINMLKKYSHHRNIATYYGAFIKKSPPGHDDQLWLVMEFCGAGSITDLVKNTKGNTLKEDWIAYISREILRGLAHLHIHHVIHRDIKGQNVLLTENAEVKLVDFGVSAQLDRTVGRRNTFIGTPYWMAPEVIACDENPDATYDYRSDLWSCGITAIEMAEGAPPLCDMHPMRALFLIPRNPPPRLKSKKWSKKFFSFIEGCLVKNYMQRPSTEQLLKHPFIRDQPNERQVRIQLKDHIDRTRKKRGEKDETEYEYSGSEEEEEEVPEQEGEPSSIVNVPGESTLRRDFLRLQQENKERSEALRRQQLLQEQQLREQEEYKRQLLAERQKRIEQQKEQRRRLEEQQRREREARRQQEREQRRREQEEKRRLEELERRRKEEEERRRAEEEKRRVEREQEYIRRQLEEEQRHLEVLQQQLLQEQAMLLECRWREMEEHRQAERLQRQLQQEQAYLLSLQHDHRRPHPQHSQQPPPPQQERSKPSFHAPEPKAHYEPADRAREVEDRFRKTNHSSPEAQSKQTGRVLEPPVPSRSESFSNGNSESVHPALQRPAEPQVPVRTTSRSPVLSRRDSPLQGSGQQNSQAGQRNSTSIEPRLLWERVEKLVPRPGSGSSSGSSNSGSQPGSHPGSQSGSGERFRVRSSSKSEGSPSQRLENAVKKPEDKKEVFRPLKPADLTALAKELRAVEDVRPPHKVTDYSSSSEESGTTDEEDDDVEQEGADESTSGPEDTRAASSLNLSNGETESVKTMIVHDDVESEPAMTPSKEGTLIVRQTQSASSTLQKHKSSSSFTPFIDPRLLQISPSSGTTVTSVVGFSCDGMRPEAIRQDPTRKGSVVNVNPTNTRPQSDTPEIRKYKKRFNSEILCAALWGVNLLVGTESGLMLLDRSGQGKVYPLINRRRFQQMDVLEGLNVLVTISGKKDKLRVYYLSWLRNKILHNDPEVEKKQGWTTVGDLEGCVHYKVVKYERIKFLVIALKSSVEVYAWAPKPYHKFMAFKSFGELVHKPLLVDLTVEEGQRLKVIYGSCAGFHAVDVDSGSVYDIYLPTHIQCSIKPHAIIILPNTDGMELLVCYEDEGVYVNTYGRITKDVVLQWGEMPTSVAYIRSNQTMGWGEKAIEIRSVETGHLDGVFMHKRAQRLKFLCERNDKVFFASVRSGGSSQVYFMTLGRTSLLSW

[11] = target: Mitogen-activated protein kinase kinase kinase kinase 4 (Homo sapiens) (UniProt O95819); conditions: at 1 µM
[12] = target: Dual specificity mitogen-activated protein kinase kinase 1 (Homo sapiens) (UniProt Q02750); conditions: at 0.1 µM
Chain of Dual specificity mitogen-activated protein kinase kinase 1 (Homo sapiens) (Q02750 whole entry): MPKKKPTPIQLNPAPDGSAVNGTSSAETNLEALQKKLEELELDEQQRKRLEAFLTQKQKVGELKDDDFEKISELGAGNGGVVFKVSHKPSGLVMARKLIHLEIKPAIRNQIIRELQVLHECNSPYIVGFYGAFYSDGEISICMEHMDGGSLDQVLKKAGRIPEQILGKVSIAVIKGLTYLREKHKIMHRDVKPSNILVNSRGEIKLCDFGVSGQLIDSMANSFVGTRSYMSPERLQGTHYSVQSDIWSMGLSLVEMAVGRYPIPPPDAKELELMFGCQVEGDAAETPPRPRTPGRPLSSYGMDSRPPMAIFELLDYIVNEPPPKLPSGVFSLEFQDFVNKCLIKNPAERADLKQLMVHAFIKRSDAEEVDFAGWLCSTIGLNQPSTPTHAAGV

[13] = target: Dual specificity mitogen-activated protein kinase kinase 1 (Homo sapiens) (UniProt Q02750); conditions: at 1 µM
[14] = target: Misshapen-like kinase 1 (Homo sapiens) (UniProt Q8N4C8); conditions: at 0.1 µM
Chain of Misshapen-like kinase 1 (Homo sapiens) (Q8N4C8 whole entry, looked up): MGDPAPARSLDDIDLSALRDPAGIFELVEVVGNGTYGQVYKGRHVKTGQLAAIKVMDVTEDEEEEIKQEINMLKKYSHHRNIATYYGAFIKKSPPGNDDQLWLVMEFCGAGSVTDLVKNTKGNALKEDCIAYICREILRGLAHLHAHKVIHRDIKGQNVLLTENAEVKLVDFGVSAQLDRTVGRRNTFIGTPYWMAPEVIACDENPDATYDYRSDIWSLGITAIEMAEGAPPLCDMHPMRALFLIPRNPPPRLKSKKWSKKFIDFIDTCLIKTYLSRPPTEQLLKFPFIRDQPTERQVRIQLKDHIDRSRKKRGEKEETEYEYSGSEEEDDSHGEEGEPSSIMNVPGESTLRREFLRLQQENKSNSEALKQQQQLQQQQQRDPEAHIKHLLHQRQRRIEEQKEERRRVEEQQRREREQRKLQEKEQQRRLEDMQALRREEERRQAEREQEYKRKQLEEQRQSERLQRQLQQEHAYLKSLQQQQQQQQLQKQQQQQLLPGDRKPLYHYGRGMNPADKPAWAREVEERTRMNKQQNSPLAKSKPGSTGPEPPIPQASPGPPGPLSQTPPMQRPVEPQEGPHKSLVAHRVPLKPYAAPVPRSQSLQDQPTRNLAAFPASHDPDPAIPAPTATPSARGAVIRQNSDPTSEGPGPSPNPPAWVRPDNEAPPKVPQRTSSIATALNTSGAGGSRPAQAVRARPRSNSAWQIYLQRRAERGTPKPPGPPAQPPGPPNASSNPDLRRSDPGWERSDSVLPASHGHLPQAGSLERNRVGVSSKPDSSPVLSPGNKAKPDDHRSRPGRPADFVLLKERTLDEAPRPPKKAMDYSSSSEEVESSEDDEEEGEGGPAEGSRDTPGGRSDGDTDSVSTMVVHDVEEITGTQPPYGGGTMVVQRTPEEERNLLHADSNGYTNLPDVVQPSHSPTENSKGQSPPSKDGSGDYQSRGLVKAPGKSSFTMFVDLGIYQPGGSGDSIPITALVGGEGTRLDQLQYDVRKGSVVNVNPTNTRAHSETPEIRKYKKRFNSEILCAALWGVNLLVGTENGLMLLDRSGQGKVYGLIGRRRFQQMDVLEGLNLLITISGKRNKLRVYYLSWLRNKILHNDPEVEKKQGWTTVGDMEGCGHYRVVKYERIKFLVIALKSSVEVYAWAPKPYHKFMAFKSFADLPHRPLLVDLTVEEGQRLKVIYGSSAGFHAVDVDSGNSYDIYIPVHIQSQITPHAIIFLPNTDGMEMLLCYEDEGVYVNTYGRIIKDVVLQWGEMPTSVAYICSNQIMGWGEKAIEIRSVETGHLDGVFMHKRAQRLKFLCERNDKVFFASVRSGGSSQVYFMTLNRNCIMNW

[15] = target: Misshapen-like kinase 1 (Homo sapiens) (UniProt Q8N4C8); conditions: at 1 µM
[16] = target: T4, Serine/threonine-protein kinase 4 (Homo sapiens) (UniProt Q13043); conditions: at 0.1 µM
T4 sequence (whole entry): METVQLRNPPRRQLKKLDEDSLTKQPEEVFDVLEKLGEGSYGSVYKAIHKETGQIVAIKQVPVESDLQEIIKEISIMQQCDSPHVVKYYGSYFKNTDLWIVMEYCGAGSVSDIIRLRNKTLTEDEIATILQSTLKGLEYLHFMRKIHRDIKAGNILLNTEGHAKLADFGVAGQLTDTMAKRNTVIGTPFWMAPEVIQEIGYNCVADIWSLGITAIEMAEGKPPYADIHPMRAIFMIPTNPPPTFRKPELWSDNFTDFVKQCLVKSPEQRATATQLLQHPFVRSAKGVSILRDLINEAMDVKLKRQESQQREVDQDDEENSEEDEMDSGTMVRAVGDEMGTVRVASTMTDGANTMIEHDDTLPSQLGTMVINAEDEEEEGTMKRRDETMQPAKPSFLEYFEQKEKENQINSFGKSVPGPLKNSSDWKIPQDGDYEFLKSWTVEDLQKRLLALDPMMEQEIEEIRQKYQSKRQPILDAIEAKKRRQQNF

[17] = target: T4, Serine/threonine-protein kinase 4 (Homo sapiens); conditions: at 1 µM
[18] = target: T5, Serine/threonine-protein kinase 3 (Homo sapiens) (UniProt Q13188); conditions: at 0.1 µM
T5 sequence (whole entry): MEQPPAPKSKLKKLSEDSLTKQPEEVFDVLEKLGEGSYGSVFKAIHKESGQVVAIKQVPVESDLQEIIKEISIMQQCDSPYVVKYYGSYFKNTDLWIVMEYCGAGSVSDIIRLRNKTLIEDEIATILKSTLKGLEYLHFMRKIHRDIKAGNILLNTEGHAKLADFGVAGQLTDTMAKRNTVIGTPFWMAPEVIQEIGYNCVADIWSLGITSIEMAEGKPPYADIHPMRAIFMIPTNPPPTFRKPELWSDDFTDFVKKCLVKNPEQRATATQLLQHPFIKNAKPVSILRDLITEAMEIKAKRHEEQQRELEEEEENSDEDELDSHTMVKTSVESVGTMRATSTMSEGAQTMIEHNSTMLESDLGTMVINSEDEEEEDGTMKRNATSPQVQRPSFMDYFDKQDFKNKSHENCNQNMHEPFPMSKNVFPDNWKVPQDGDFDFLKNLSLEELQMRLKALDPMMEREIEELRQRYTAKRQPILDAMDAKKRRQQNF

[19] = target: T5, Serine/threonine-protein kinase 3 (Homo sapiens); conditions: at 1 µM
[20] = target: Serine/threonine-protein kinase 26 (Homo sapiens) (UniProt Q9P289); conditions: at 0.1 µM
Chain of Serine/threonine-protein kinase 26 (Homo sapiens) (Q9P289 2-416 limits assumed): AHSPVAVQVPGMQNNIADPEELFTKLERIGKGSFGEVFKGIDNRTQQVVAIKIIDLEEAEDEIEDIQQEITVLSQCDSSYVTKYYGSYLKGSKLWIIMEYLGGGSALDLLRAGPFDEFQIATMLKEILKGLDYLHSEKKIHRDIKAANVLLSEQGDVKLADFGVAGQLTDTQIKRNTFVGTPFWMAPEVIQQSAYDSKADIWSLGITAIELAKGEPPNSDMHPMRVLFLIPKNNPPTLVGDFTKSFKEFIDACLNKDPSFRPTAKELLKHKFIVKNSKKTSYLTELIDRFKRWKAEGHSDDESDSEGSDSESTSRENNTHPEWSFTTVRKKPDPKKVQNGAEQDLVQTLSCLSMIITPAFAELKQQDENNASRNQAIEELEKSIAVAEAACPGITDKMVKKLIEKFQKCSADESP

SMILES	inhibition [1]	inhibition [2]	inhibition [3]	inhibition [4]	inhibition [5]	inhibition [6]	inhibition [7]	inhibition [8]	inhibition [9]	inhibition [10]	inhibition [11]	inhibition [12]	inhibition [13]	inhibition [14]	inhibition [15]	inhibition [16]	inhibition [17]	inhibition [18]	inhibition [19]	inhibition [20]
Cn1c(-c2nonc2N)nc2cnccc21	7.19%	1.6%	4.18%	1.42%	4.49%	4.28%	7.08%	0.8%	6.6%	6.14%	26.2%	4.67%	4.45%	5.83%	16.6%	3.91%	3.75%	4.04%	5.05%	-0.57%
Cc1nnc(-c2cccc(-c3ccc(C(=O)NCC4CC4)cc3)c2)o1	7.79%	3.21%	3.09%	1.3%	-4.74%	6.23%	7.39%	1.46%	3.14%	7.44%	14.1%	8.77%	4.7%	7.95%	14.7%	8.49%	9.93%	10.6%	10.4%	-0.42%
N#Cc1ccc2c(-c3ccnc(NC4CC4)n3)c(-c3ccc(F)cc3)nn2c1	0.56%	0.7%	-0.38%	0.81%	5.38%	2.63%	4.13%	0.19%	2.06%	5.83%	46%	0.85%	3.35%	6%	30.2%	0.26%	1.31%	1.49%	1.55%	-1.26%
COc1cc(N2CCN(C(C)C)CC2)ccc1Nc1nc(Nc2cccc(F)c2C(=O)O)c2cc[nH]c2n1	6.46%	4.82%	5.02%	0.7%	-0.44%	5.69%	9.11%	0.91%	3.18%	7.43%	10.1%	4.86%	2.88%	4.85%	9.35%	5.23%	9.21%	5.03%	9.11%	-0.64%
NS(=O)(=O)c1ccc(N/N=C2\C(=O)Nc3ccc(C(=O)NCc4ccncc4)cc32)cc1	54.9%	3.41%	11%	1.92%	14.6%	4.56%	9.47%	0.75%	4.07%	11.2%	46.5%	15.6%	57.6%	9.67%	39.4%	36.8%	76.1%	31.2%	72%	0.05%
CN1CCC(C(=O)Nc2n[nH]c3nc(-c4ccc(O)cc4)c(Br)cc23)CC1	3.82% and 3.89%	-1.01% and 4.45%	4.6% and 6.84%	-1.83% and 3.73%	-7.86% and 5.17%	4.1% and 3%	13.5% and 9.07%	4.77% and 3.87%	24.7% and 19.9%	7.33% and 2.89%	35.4% and 22.5%	6.37% and 2.39%	5.03% and 2.15%	7.75% and 5.32%	28.1% and 15.2%	6.69% and 1.72%	14.7% and 2.3%	6.33% and 2.47%	13.2% and 3.69%	1.4% and 1.72%
CN(c1ccc(NC(=O)NCCN2CCOCC2)cc1)c1ccnc(Nc2ccc(CS(C)(=O)=O)cc2)n1	93.9%	29.7%	76.9%	43.8%	104%	11.9%	34.2%	0.62%	3.53%	4.19%	14.7%	5.04%	7.12%	3.82%	7.42%	7.84%	18.8%	6.91%	13.6%	-1.2%
CCS(=O)(=O)c1ccc(OC)c(Nc2ncc(-c3cccc(F)c3)o2)c1	26.8%	4.7%	3.78%	0.03%	5.54%	12%	24.3%	1.31%	8.13%	6.47%	19.2%	4.98%	5%	8.05%	16.1%	3.31%	8.63%	5.69%	8.4%	-0.55%
CS(=O)(=O)Nc1ccc(-c2ccc3c(NC(=O)C4CC4)n[nH]c3c2)cc1	20.2%	4.33%	8.21%	1.71%	23.3%	5.26%	6.56%	1.04%	5.76%	6.29%	34.1%	3.68%	2.95%	6.49%	20.9%	4.89%	11.3%	5.64%	9.06%	-0.25%
